According to PubChem BioAssay AID1159580 (chemical genetic matrix, 2015):
Where “and” joins values, the source holds several entries; their conditions need not be identical. Equal entries are not always repeated. The campaign covered roughly 5,500 compounds. About 2,000 (36%) were called active. Not shown: some 18% with an inconclusive outcome. Rule as the data show it: active = normalized growth mostly below about 0.91 (no sharp cut-off); inconclusive = no clear call, values can overlap the other calls; inactive = mostly above about 0.92. Some of the results follow.

Assay: chemical genetic growth profiling, strain panel (AID 1159580);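 also: tested at 20 µM; growth read once vehicle control cultures reached saturation at 30 °C; 1 = growth at the plate median or of vehicle wells; lower values mean less growth of the strain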
Conditions: S. cerevisiae deletion strains, growth OD

Measured: normalized growth

C=C1[C@H]2CC[C@@]3(C)[C@H](c4ccoc4)OC(=O)C[C@]13O[C@H]1C[C@H](O)C(C)(C)[C@H](CC(=O)OC)[C@]12C
inactive: locus YAL021C, strain ccr4, hits give low values 0.998 | locus YAL026C, strain drs2, hits give low values 1.05 | locus YAL030W, strain snc1, hits give low values 1.02 | locus YBL061C, strain skt5, hits give low values 1.02 | locus YBR009C, strain hhf1, hits give low values 1.01 | locus YBR021W, strain FUR4, hits give low values 0.985 | locus YBR023C, strain chs3, hits give low values 1.01 | locus YBR171W, strain sec66, hits give low values 1.02 | locus YBR229C, strain ROT2, hits give low values 0.999 | locus YBR231C, strain swc5, hits give low values 1.04 | locus YBR279W, strain paf1, hits give low values 1.02 | locus YCL011C, strain gbp2, hits give low values 1.01 | locus YCL016C, strain dcc1, hits give low values 1 | locus YCL029C, strain bik1, hits give low values 1.01 | locus YCL061C, strain MRC1, hits give low values 1.03 | locus YCL069W, strain vba3, hits give low values 1.02 | locus YCR088W, strain abp1, hits give low values 1.02 | locus YDL005C, strain med2, hits give low values 1.02 | locus YDL035C, strain GPR1, hits give low values 1 | locus YDL040C, strain nat1, hits give low values 1.02 | locus YDL074C, strain BRE1, hits give low values 0.99 | locus YDL101C, strain DUN1, hits give low values 1 | locus YDL134C, strain PPH21, hits give low values 1 | locus YDL185W, strain tfp1, hits give low values 1.03 | locus YDL192W, strain arf1, hits give low values 1.02 | locus YDR001C, strain nth1, hits give low values 1.02 | locus YDR069C, strain doa4, hits give low values 1.03 | locus YDR101C, strain arx1, hits give low values 1.01 | locus YDR137W, strain rgp1, hits give low values 0.975 | locus YDR159W, strain sac3, hits give low values 1.04 | locus YDR162C, strain NBP2, hits give low values 1.01 | locus YDR195W, strain ref2 1.03 | locus YDR297W, strain sur2, hits give low values 1.03 | locus YDR318W, strain mcm21, hits give low values 1.02 | locus YDR334W, strain swr1, hits give low values 1.02 | locus YDR335W, strain msn5, hits give low values 1.02 | locus YDR388W, hits give low values 1.02 | locus YDR392W, strain spt3, hits give low values 0.927 | locus YDR502C, strain sam2, hits give low values 1.02 | locus YEL003W, strain gim4, hits give low values 1.03 | locus YEL037C, strain rad23, hits give low values 1.01 | locus YEL061C, strain CIN8 (second series), hits give low values 1.02 | locus YEL061C, strain CIN8, hits give low values 0.998 | locus YER015W, strain faa2, hits give low values 1.03 | locus YER016W, strain bim1, hits give low values 1.02 | locus YER110C, hits give low values 1.02 | locus YER111C, strain swi4, hits give low values 1.03 | locus YER155C, strain BEM2 (second series), hits give low values 1.04 | locus YER155C, strain BEM2, hits give low values 1 | locus YER167W, strain BCK2, hits give low values 1 | locus YFR010W, strain ubp6, hits give low values 1.04 | locus YGL078C, strain dbp3, hits give low values 1.02 | locus YGL086W, strain mad1, hits give low values 1 | locus YGL167C, strain pmr1, hits give low values 1.02 | locus YGL173C, strain kem1, hits give low values 1.04 | locus YGL227W, strain vid30, hits give low values 1.03 | locus YGL240W, strain doc1, hits give low values 1.02 | locus YGL248W, strain PDE1, hits give low values 0.999 | locus YGL253W, strain hxk2, hits give low values 1.03 | locus YGR078C, strain PAC10, hits give low values 0.999 | locus YGR135W, strain pre9, hits give low values 1.02 | locus YGR252W, strain gcn5, hits give low values 1.02 | locus YHR013C, strain ard1, hits give low values 1 | locus YHR027C, strain rpn1, hits give low values 1.02 | locus YHR030C, strain SLT2, hits give low values 0.986 | locus YHR079C, strain IRE1 (second series), hits give low values 1.02 | locus YHR079C, strain IRE1, hits give low values 0.977 | locus YHR094C, strain hxt1, hits give low values 1.02 | locus YHR129C, strain ARP1, hits give low values 1.01 | locus YHR142W, strain chs7, hits give low values 1.01 | locus YHR200W, strain rpn10, hits give low values 1 | locus YIL066C, strain RNR3, hits give low values 1.01 | locus YIL073C, strain SPO22, hits give low values 1.07 | locus YIL125W, strain kgd1, hits give low values 1.01 | locus YIR030C, strain dcg1, hits give low values 1.02 | locus YJL092W, strain hpr5, hits give low values 1.03 | locus YJL095W, strain BCK1 (second series), hits give low values 1.02 | locus YJL095W, strain BCK1, hits give low values 1 and 0.979 | locus YJL115W, strain asf1, hits give low values 1.02 | locus YJL129C, strain trk1, hits give low values 1.02 | locus YJL134W, strain LCB3, hits give low values 1.01 | locus YJL154C, strain vps35, hits give low values 1.02 | locus YJL164C, strain tpk1, hits give low values 1 | locus YJL166W, strain qcr8, hits give low values 1.03 | locus YJL168C, strain set2, hits give low values 1.02 | locus YJL187C, strain SWE1 (second series), hits give low values 1 | locus YJR043C, strain POL32, hits give low values 0.991
